# Assay results from PubChem BioAssay (NCI).
# Several values for one entry are separate records, joined by “and”; a condition that tells them apart may be missing. Equal values may be shown once. The panel holds about 79,000 compounds, 15% with a hit somewhere; the sample as a whole holds those more often. A number with no mark means an inactive call. Activity calls are given as the source filed them. Rule as the data show it: active = growth inhibition above about 70%; inactive = the rest.
# What was measured:
# [1] = NCI Yeast Anticancer Drug Screen. Data for the rad52 strain (AID 147);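 also: 0% = growth of vehicle-treated control cultures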; conditions: S. cerevisiae rad52 mutant growth inhibition, hits give high values
# In short: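 The repair-mutant yeast strain was incubated with compounds, then growth was read and inhibition derived relative to vehicle.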
# [2] = NCI Yeast Anticancer Drug Screen. Data for the wt1 strain (AID 149);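 also: 0% = growth of vehicle-treated wt1 cultures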; conditions: S. cerevisiae wt1 strain (SPY 50644) growth inhibition, hits give high values
# In short: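 Measured: growth of wt1 yeast under compound versus vehicle treatment, reported as inhibition.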
# [3] = NCI Yeast Anticancer Drug Screen. Data for the rad50EPP+ strain (AID 151);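 also: 0% = growth of vehicle-treated control cultures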; conditions: S. cerevisiae rad50 mutant strain, hits give high values
# In short: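 Vehicle-normalised growth inhibition; rad50EPP+ yeast strain, altered in DNA damage repair, compound-treated.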
# [4] = NCI Yeast Anticancer Drug Screen. Data for the rad50 strain (AID 155);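 also: 0% = growth of vehicle-only cultures of the same strain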; conditions: S. cerevisiae rad50 strain growth inhibition, hits give high values
# In short: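 Growth of the mutant yeast was measured after compound exposure and referenced to vehicle-treated cultures.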
# [5] = NCI Yeast Anticancer Drug Screen. Data for the mec2-1 strain (AID 157); conditions: S. cerevisiae mec2-1 strain, hits give high values
# In short: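 Mutant yeast (mec2-1) grown with compound; growth inhibition relative to vehicle control reported.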
# [6] = NCI Yeast Anticancer Drug Screen. Data for the rad14 strain (AID 159);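 also: 0% = growth of vehicle-treated control cultures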; conditions: S. cerevisiae rad14 strain growth inhibition, hits give high values
# In short: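 Here, inhibition of yeast growth was measured after compound exposure, using a strain with a genetic defect in DNA damage repair and vehicle-treated cultures as the reference.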
# [7] = NCI Yeast Anticancer Drug Screen. Data for the sgs1 mgt1 strain (AID 161);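 also: 0% = growth of cultures given vehicle only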; conditions: S. cerevisiae sgs1 mgt1 strain, hits give high values
# In short: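 This yeast growth screen uses a strain with defined DNA-repair lesions; compound-treated growth is compared with vehicle-treated growth.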
# [8] = NCI Yeast Anticancer Drug Screen. Data for the CLN2oe strain (AID 163);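 also: 0% = growth of vehicle-only control cultures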; conditions: S. cerevisiae CLN2oe strain, hits give high values
# In short: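 Compounds are applied to yeast harbouring a defined cell-cycle control change; reduced growth compared with vehicle-treated controls gives the value.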
# [9] = NCI Yeast Anticancer Drug Screen. Data for the cln2 rad14 strain (AID 165);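 also: 0% = growth equal to vehicle treated cultures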; conditions: S. cerevisiae cln2 rad14 strain, hits give high values
# In short: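 Readout is yeast growth inhibition versus vehicle-treated controls, using a strain with cln2 and rad14 alterations exposed to compound.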
# [10] = NCI Yeast Anticancer Drug Screen. Data for the bub3 strain (AID 167); conditions: S. cerevisiae bub3 mutant strain, hits give high values
# In short: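 Whole-cell yeast assay. The mutant strain was incubated with compounds, and growth inhibition was determined by comparison with vehicle-treated cells.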
# [11] = NCI Yeast Anticancer Drug Screen. Data for the wt2 strain (AID 169);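 also: 0% = growth of vehicle-treated yeast cultures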; conditions: S. cerevisiae wt2 strain growth inhibition, hits give high values
# In short: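 Against vehicle-treated controls, the growth of yeast exposed to each compound was compared, and the inhibition was recorded.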
# [12] = NCI Yeast Anticancer Drug Screen. Data for the sgs1 strain (AID 173);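 also: 0% = growth of vehicle-only control cultures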; conditions: S. cerevisiae sgs1 mutant, hits give high values
# In short: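 Each compound was added to cultures of the altered yeast strain. Growth was recorded, and inhibition was derived by comparison with vehicle controls.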
# [13] = NCI Yeast Anticancer Drug Screen. Data for the mlh1 rad18 strain (AID 175); conditions: S. cerevisiae mlh1 rad18 strain growth inhibition, hits give high values
# In short: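 Genetically defined yeast (DNA repair-deficient) exposed to compounds; growth inhibition determined relative to vehicle.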
# [14] = NCI Yeast Anticancer Drug Screen. Data for the rad18 strain (AID 177); conditions: S. cerevisiae rad18 mutant growth inhibition, hits give high values
# In short: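 Vehicle-treated cultures served as the baseline for scoring compound-induced growth inhibition in DNA-repair-mutant yeast.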
# [15] = NCI Yeast Anticancer Drug Screen. Data for the mlh1 strain (AID 171);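 also: 0% = growth of vehicle-treated control cultures of the same strain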; conditions: S. cerevisiae mlh1 strain growth inhibition, hits give high values
# In short: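 Measured: yeast growth. Reference: vehicle-treated controls. Organism: strain with a defined alteration affecting DNA damage repair or cell cycle control, treated with compound.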
# [16] = at 5.0 µM (retest, dose inferred, filed as 0.5)
# [17] = at 50.0 µM (retest, dose inferred, filed as 5.0)
structure (smiles),measurement,setting,value
COc1ccc(/C(C#N)=C/c2ccc(OC)c(OC)c2)cc1,growth inhibition,[1]; at 1.2 µM,10%
same,growth inhibition,[1]; at 3.7 µM,-6%
same,growth inhibition,[1]; at 11.0 µM,-1%
same,growth inhibition,[1]; at 33.0 µM,-13%
same,growth inhibition,[1]; at 100.0 µM,21%
same,growth inhibition,[2]; at 1.2 µM,-37%
same,growth inhibition,[2]; at 3.7 µM,-21%
same,growth inhibition,[2]; at 11.0 µM,-22%
same,growth inhibition,[2]; at 33.0 µM,-23%
same,growth inhibition,[2]; at 100.0 µM,0%
same,growth inhibition,[3]; at 1.2 µM,-17%
same,growth inhibition,[3]; at 3.7 µM,0%
same,growth inhibition,[3]; at 11.0 µM,8%
same,growth inhibition,[3]; at 33.0 µM,60%
same,growth inhibition,[3]; at 100.0 µM,54%
same,growth inhibition,[4]; at 1.2 µM,2%
same,growth inhibition,[4]; at 3.7 µM,-4%
same,growth inhibition,[4]; [16],46%
same,growth inhibition,[4]; at 11.0 µM,-12%
same,growth inhibition,[4]; at 33.0 µM,6%
same,growth inhibition,[4]; [17],83% (active)
same,growth inhibition,[4]; at 50.0 µM,15.1% and 51.5%
same,growth inhibition,[4]; at 100.0 µM,14%
same,growth inhibition,[5]; at 1.2 µM,-11%
same,growth inhibition,[5]; at 3.7 µM,-7%
same,growth inhibition,[5]; [16],56%
same,growth inhibition,[5]; at 11.0 µM,-21%
same,growth inhibition,[5]; at 33.0 µM,-10%
same,growth inhibition,[5]; [17],92% (active)
same,growth inhibition,[5]; at 50.0 µM,43.8% and 38%
same,growth inhibition,[5]; at 100.0 µM,18%
same,growth inhibition,[6]; at 1.2 µM,-17%
same,growth inhibition,[6]; at 3.7 µM,-29%
same,growth inhibition,[6]; at 11.0 µM,-27%
same,growth inhibition,[6]; at 33.0 µM,-13%
same,growth inhibition,[6]; at 100.0 µM,32%
same,growth inhibition,[7]; [16],-15%
same,growth inhibition,[7]; [17],57%
same,growth inhibition,[7]; at 50.0 µM,46.8%
same,growth inhibition,[8]; at 1.2 µM,13%
same,growth inhibition,[8]; at 3.7 µM,9%
same,growth inhibition,[8]; at 11.0 µM,-2%
same,growth inhibition,[8]; at 33.0 µM,0%
same,growth inhibition,[8]; at 100.0 µM,-5%
same,growth inhibition,[9]; [16],55%
same,growth inhibition,[9]; [17],60%
same,growth inhibition,[9]; at 50.0 µM,7.8%
same,growth inhibition,[10]; at 1.2 µM,-5%
same,growth inhibition,[10]; at 3.7 µM,-3%
same,growth inhibition,[10]; [16],10%
same,growth inhibition,[10]; at 11.0 µM,2%
same,growth inhibition,[10]; at 33.0 µM,9%
same,growth inhibition,[10]; [17],75% (active)
same,growth inhibition,[10]; at 50.0 µM,50.2%
same,growth inhibition,[10]; at 100.0 µM,51%
same,growth inhibition,[11]; at 1.2 µM,-49%
same,growth inhibition,[11]; at 3.7 µM,-35%
same,growth inhibition,[11]; at 11.0 µM,-21%
same,growth inhibition,[11]; at 33.0 µM,-5%
same,growth inhibition,[11]; at 100.0 µM,21%
same,growth inhibition,[12]; at 1.2 µM,-8%
same,growth inhibition,[12]; at 3.7 µM,-13%
same,growth inhibition,[12]; at 11.0 µM,-20%
same,growth inhibition,[12]; at 33.0 µM,2%
same,growth inhibition,[12]; at 100.0 µM,16%
same,growth inhibition,[13]; [16],30%
same,growth inhibition,[13]; [17],81% (active)
same,growth inhibition,[13]; at 50.0 µM,26.1% and 58.4%
same,growth inhibition,[14]; at 1.2 µM,-13%
same,growth inhibition,[14]; at 3.7 µM,-17%
same,growth inhibition,[14]; at 11.0 µM,-13%
same,growth inhibition,[14]; at 33.0 µM,0%
same,growth inhibition,[14]; at 100.0 µM,13%
CC(=O)C1=C(O)C2(C)c3c(O)c(C)c(O)c(C(C)=O)c3OC2(Sc2ccccc2)CC1=O (stereo unspecified),growth inhibition,[1]; at 1.2 µM,24%
same,growth inhibition,[1]; at 3.7 µM,43%
same,growth inhibition,[1]; at 11.0 µM,54%
same,growth inhibition,[1]; at 33.0 µM,58%
same,growth inhibition,[1]; at 100.0 µM,86% (active)
same,growth inhibition,[2]; at 1.2 µM,21%
same,growth inhibition,[2]; at 3.7 µM,51%
same,growth inhibition,[2]; at 11.0 µM,55%
same,growth inhibition,[2]; at 33.0 µM,66%
same,growth inhibition,[2]; at 100.0 µM,89% (active)
same,growth inhibition,[3]; at 1.2 µM,23%
same,growth inhibition,[3]; at 3.7 µM,18%
same,growth inhibition,[3]; at 11.0 µM,30%
same,growth inhibition,[3]; at 33.0 µM,33%
same,growth inhibition,[3]; at 100.0 µM,52%
same,growth inhibition,[4]; at 1.2 µM,20%
same,growth inhibition,[4]; at 3.7 µM,20%
same,growth inhibition,[4]; [16],-15%
same,growth inhibition,[4]; at 11.0 µM,36%
same,growth inhibition,[4]; at 33.0 µM,53%
same,growth inhibition,[4]; [17],85% (active)
same,growth inhibition,[4]; at 50.0 µM,63% and 7.1%
same,growth inhibition,[4]; at 100.0 µM,83% (active)
same,growth inhibition,[5]; at 1.2 µM,4%
same,growth inhibition,[5]; at 3.7 µM,24%
same,growth inhibition,[5]; [16],22%
same,growth inhibition,[5]; at 11.0 µM,43%
same,growth inhibition,[5]; at 33.0 µM,54%
same,growth inhibition,[5]; [17],93% (active)
same,growth inhibition,[5]; at 50.0 µM,68.6% and -7.9%
same,growth inhibition,[5]; at 100.0 µM,84% (active)
same,growth inhibition,[6]; at 1.2 µM,0%
same,growth inhibition,[6]; at 3.7 µM,5%
same,growth inhibition,[6]; at 11.0 µM,17%
same,growth inhibition,[6]; at 33.0 µM,30%
same,growth inhibition,[6]; at 100.0 µM,85% (active)
same,growth inhibition,[7]; [16],9%
same,growth inhibition,[7]; [17],91% (active)
same,growth inhibition,[7]; at 50.0 µM,48.1% and 0.4%
same,growth inhibition,[8]; at 1.2 µM,-1%
same,growth inhibition,[8]; at 3.7 µM,34%
same,growth inhibition,[8]; at 11.0 µM,44%
same,growth inhibition,[8]; at 33.0 µM,52%
same,growth inhibition,[8]; at 100.0 µM,85% (active)
same,growth inhibition,[9]; [16],50%
same,growth inhibition,[9]; [17],94% (active)
same,growth inhibition,[9]; at 50.0 µM,68.8% and 4.6%
same,growth inhibition,[10]; at 1.2 µM,12%
same,growth inhibition,[10]; at 3.7 µM,40%
same,growth inhibition,[10]; [16],36%
same,growth inhibition,[10]; at 11.0 µM,42%
same,growth inhibition,[10]; at 33.0 µM,51%
same,growth inhibition,[10]; [17],91% (active)
same,growth inhibition,[10]; at 50.0 µM,59.5% and -0.65%
same,growth inhibition,[10]; at 100.0 µM,86% (active)
same,growth inhibition,[15]; at 1.2 µM,3%
same,growth inhibition,[15]; at 3.7 µM,23%
same,growth inhibition,[15]; at 11.0 µM,25%
same,growth inhibition,[15]; at 33.0 µM,38%
same,growth inhibition,[15]; at 100.0 µM,83% (active)
same,growth inhibition,[12]; at 1.2 µM,20%
same,growth inhibition,[12]; at 3.7 µM,35%
same,growth inhibition,[12]; at 11.0 µM,48%
same,growth inhibition,[12]; at 33.0 µM,55%
same,growth inhibition,[12]; at 100.0 µM,85% (active)
same,growth inhibition,[13]; [16],14%
same,growth inhibition,[13]; [17],89% (active)
same,growth inhibition,[13]; at 50.0 µM,61.6% and 6.3%
same,growth inhibition,[14]; at 1.2 µM,18%
same,growth inhibition,[14]; at 3.7 µM,39%
same,growth inhibition,[14]; at 11.0 µM,31%
same,growth inhibition,[14]; at 33.0 µM,47%
same,growth inhibition,[14]; at 100.0 µM,82% (active)
